# Shown is part of a subset that was picked to be rich in hits.
# PostGolgi yeast – growth inhibition of a yeast mutant, post-Golgi transport screen | AID 739 | hit rate 0.9% among 98,000 | post-Golgi transport phenotypic cell assay | inhibition, % at 10 µM;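 also: yeast cells grown in 1536-well plates; yeast grown about 18 h at 30C before absorbance read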
# GALR2 antag – blocks the human galanin receptor 2; GALR2-expressing cells, antagonist mode; inhibition, % at 4 µM; hit rate 0.39% among 140,000; AID 828; in the data active = inhibition above about 27%;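 also: cells stimulated with galanin 1-16 at roughly its EC80; 0% = agonist challenge control and 100% = basal control without agonist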
# S1P2 agonist – agonists of human S1P2 receptor | O95136 | hit rate 0.46% among 97,000 | S1P2-expressing cell line, agonist reporter read-out | AID 729 | activation, % at 4.5 µM; in the data active = activation above about 16%;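 also: 0% = vehicle low control and 100% = maximal reference agonist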
# Target sequence (O95136 whole entry, looked up): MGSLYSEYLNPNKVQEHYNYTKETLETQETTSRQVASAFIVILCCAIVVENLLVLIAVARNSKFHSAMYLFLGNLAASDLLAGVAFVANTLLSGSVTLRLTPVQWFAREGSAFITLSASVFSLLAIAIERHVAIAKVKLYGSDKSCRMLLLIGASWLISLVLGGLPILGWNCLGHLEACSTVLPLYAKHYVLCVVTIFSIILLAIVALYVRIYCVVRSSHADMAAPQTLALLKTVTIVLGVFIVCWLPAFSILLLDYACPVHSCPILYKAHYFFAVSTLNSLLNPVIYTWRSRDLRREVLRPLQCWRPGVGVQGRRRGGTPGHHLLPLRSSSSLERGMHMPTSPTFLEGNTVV
# PostGolgi ctrl – inhibits growth of the yeast control strain; efflux-deficient yeast background strain, growth absorbance A615, 16 h; inhibition, % at 10 µM; hit rate 5% among 98,000; AID 738
# GALR2 agonist – activates the human galanin receptor 2; O43603; GALR2-expressing cells, agonist activation read-out; activation, % (test concentration not listed); hit rate 0.48% among 140,000; AID 803; in the data active = activation above about 5%, passing the limit was not always enough;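 also: 0% = vehicle buffer wells and 100% = reference agonist at full effect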
# S1P2 antag – antagonists of human S1P2 receptor; inhibition, % at 5 µM; hit rate 0.21% among 97,000; O95136; cell-based S1P2 antagonist assay, inhibition at 5 uM; in the data active = inhibition above about 45%;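 also: CRE beta-lactamase reporter cells expressing human S1P2 stimulated with S1P; 0% = agonist at EC80 alone and 100% = agonist plus reference antagonist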
# * = called active by the depositor; . = no result given. Rule as the data show it, unless noted: active = inhibition above about 30%; inactive = the rest.
SMILES,PostGolgi yeast,GALR2 antag,S1P2 agonist,PostGolgi ctrl,GALR2 agonist,S1P2 antag
Cc1cccc(NC(=O)c2ccccc2OCC(=O)c2ccccc2)c1,-3.9,10.0,-3.1,30.3*,-2.0,-1.8
S=c1[nH]nc(COc2ccccc2)n1/N=C/c1ccc(Br)s1,-1.6,5.8,-2.1,30.5*,-2.8,6.9
COc1ccc2c(=O)c3c(=O)n(Cc4ccco4)c(-c4ccc(C)cc4)nc3oc2c1,6.1,-19.0,-2.5,44.3*,-0.3,0.9
Cn1c(-c2cc3ccc(OC(=O)C(C)(C)C)cc3oc2=O)nc2ccccc21,-24.7,21.5,34.3*,8.2,45.5*,1.8
O=C1Nc2ccccc2C12NCCc1c2[nH]c2ccccc12 (configuration not stated),3.4,8.5,-4.9,-6.2,-1.0,2.0
CCC(=C(c1ccc(OC)cc1)c1ccc(OC)cc1)c1cn(CC(O)CN2CCN(C)CC2)c2ccccc12 (configuration not stated),27.9,0.3,-2.8,90.7*,-1.7,1.8
CN(C)c1ccnc2sc(C(=O)NCc3ccccc3)c(N)c12,12.6,-6.3,-4.0,62.5*,-0.9,-1.9
C(=C\c1ccccc1)/CSc1nnc(-c2ccncc2)n1Cc1ccco1,-0.8,-1.1,.,26.1,-0.7,.
CC(C)c1ccc2c(c1)C1Cc3ccccc3C1N2 (configuration not stated),.,14.1,.,.,-1.5,.
CCc1ccc(CNC(=O)c2cc3c(C)nc4ccccc4c3o2)cc1,-1.2,16.6,-4.9,28.9,-0.4,39.8
CCN1C(=O)CC(N2CCC(C(=O)OC)CC2)C1=O (configuration not stated),3.9,-7.6,2.0,31.9*,-0.4,-11.6
CCCCN(CC)CCNc1c(NC2CCN(C(=O)OCC)CC2)c(=O)c1=O,-3.7,-11.0,-4.3,35.8*,-1.6,-7.2
CCSc1nnc(-c2cnn(-c3ccccc3)c2-n2cccc2)n1C,1.7,-13.2,-4.8,6.3,-0.8,-24.1
CCCCCCSc1nnc(-c2cnn(-c3ccccc3)c2-n2cccc2)n1C,-10.2,-6.3,-2.6,61.5*,2.0,-30.1
COc1ccccc1CN1C(=O)CN(C2CCCCCC2)C(=O)C1c1ccc(F)cc1 (configuration not stated),-0.6,-3.3,0.2,48.5*,-0.5,-3.2
CCc1cccc(CC)c1NC(=O)COC(=O)CCc1cc(OC)c(OC)c(OC)c1,.,-1.6,.,.,0.2,.
O=C(CC1(O)C(=O)N(Cc2ccccc2Cl)c2ccccc21)c1ccco1 (configuration not stated),-2.6,-9.6,-3.5,33.9*,-0.5,-14.5
CCCOc1cccc(NC(=O)c2c(-c3ccccc3)noc2C)c1,-3.8,3.0,-1.5,16.5,-0.9,-0.8
C=CCN1C(=O)N/C(=C/c2ccccc2OCC(=O)Nc2ccc(F)cc2)C1=O,.,9.2,.,.,-0.4,.
O=C(NO)c1ccc(C(=O)N(C2CCCCC2)C2CCCCC2)cc1,101.9*,5.9,-5.8,95.6*,-2.9,-5.3
O=C(NNC(=S)Nc1ccc(Cl)cc1Cl)C1CC1,.,11.8,.,.,-0.6,.
c1ccc2[nH]c3cc4ncnc4cc3nc2c1,.,2.7,.,.,0.7,.
CN(C(=O)c1ccc2c(c1)C(=O)N(CCC1=CCCCC1)C2=O)C1CCCCC1,-0.7,-16.3,-1.0,34.1*,-1.3,-1.6
Cc1onc(-c2ccccc2)c1C(=O)Nc1cccc(OC(C)C)c1,1.4,-15.9,-7.1,32.7*,-3.4,-11.7
COc1ccc(OC)c(C2C3=C(N=C4SCC(=O)N42)c2ccccc2CC3)c1 (configuration not stated),-7.8,5.3,-10.1,-1.8,-1.2,13.6
SMILES,PostGolgi yeast,GALR2 antag,S1P2 agonist,PostGolgi ctrl,GALR2 agonist,S1P2 antag
O=C(Nc1cccc(Cl)c1)Nc1nnc(-c2ccncc2)s1,.,-1.1,.,.,0.9,.
Cc1ccc(S(=O)(=O)c2nc(-c3ccccc3)oc2NCc2cccnc2)cc1,-13.2,-2.2,-6.5,6.1,-2.3,0.3
Cc1sc2nc(SCC(=O)c3cc(C)n(CC4CCCO4)c3C)n(C(C)C)c(=O)c2c1C (configuration not stated),-3.9,-0.1,1.9,30.4*,-1.7,-14.0
CCOC(=O)c1sc2ncnc(N3CCN(C(=O)OCC)CC3)c2c1C,3.1,5.9,.,36.5*,0.3,.
O=C(NCC(=O)N(Cc1ccccc1)C(C(=O)NC1CCCC1)c1cccnc1)c1ccco1 (configuration not stated),.,1.0,-1.8,.,-2.3,-6.6
COc1ccc(NC(=O)CN2CCN(Cc3ccc4c(c3)OCO4)CC2)cc1OC,10.3,10.6,-4.7,0.6,-2.6,4.7
Cc1ccc(S(=O)(=O)N(C)CC(O)Cn2c3ccccc3c3ccccc32)cc1 (configuration not stated),0.2,-12.8,-3.6,79.7*,0.8,2.9
